Results from PubChem BioAssay AID1159580 (chemical genetic matrix, 2015).
Among all 5,500 compounds or so, about 2,000 (36%) were called active. Not shown: some 18% with an inconclusive outcome. No stated cut-off is given here; in the data, active means normalized growth mostly below about 0.91 (no sharp cut-off); inconclusive means no clear call, values can overlap the other calls; inactive means mostly above about 0.92. Some of the results follow.

Assay: chemical genetic growth profiling, strain panel (AID 1159580);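 further: tested at 20 µM; growth read once vehicle control cultures reached saturation at 30 °C; 1 = growth at the plate median or of vehicle wells; lower values mean less growth of the strain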
Conditions: S. cerevisiae deletion strains, growth OD

Measured: normalized growth

Cc1cc(C2=CSC3=NCCN23)ccc1Cl
inactive: locus YAL013W, strain DEP1, active compounds read low 0.99 | locus YBR229C, strain ROT2, active compounds read low 1.01 | locus YDL101C, strain DUN1, active compounds read low 0.974 | locus YDL134C, strain PPH21, active compounds read low 0.989 | locus YDR150W, strain NUM1, active compounds read low 0.974 | locus YEL061C, strain CIN8, active compounds read low 1 | locus YGR078C, strain PAC10, active compounds read low 0.989 | locus YHR030C, strain SLT2, active compounds read low 0.872 | locus YHR087W, strain rtc3, active compounds read low 1.01 | locus YJL187C, strain SWE1, active compounds read low 1 | locus YJR043C, strain POL32, active compounds read low 0.999 | locus YJR075W, strain HOC1, active compounds read low 0.982 | locus YLR039C, strain RIC1, active compounds read low 1.02 | locus YLR058C, strain SHM2 (second series), active compounds read low 0.996 | locus YLR085C, strain ARP6, active compounds read low 0.933 | locus YLR262C, strain YPT6, active compounds read low 1.03 | locus YML094W, strain GIM5, active compounds read low 0.99 | locus YMR219W, strain ESC1, active compounds read low 0.987 | locus YMR263W, strain SAP30, active compounds read low 0.998 | locus YNL153C, strain GIM3, active compounds read low 0.992 | locus YNL298W, strain CLA4 (second series), active compounds read low 0.946 | locus YNL322C, strain KRE1, active compounds read low 0.989 | locus YNR030W, strain Alg12, active compounds read low 0.994 | locus YOL006C, strain TOP1, active compounds read low 0.752 | locus YPL055C, strain LGE1, active compounds read low 1.02 | locus YPL241C, strain CIN2, active compounds read low 0.975 | locus YPR135W, strain CTF4, active compounds read low 0.709
